The molecules below were run against Death-associated protein kinase 1 (Homo sapiens) (UniProt P53355). Conditions: at 1 µM.
Sequence of Death-associated protein kinase 1 (Homo sapiens) (P53355 whole entry, looked up): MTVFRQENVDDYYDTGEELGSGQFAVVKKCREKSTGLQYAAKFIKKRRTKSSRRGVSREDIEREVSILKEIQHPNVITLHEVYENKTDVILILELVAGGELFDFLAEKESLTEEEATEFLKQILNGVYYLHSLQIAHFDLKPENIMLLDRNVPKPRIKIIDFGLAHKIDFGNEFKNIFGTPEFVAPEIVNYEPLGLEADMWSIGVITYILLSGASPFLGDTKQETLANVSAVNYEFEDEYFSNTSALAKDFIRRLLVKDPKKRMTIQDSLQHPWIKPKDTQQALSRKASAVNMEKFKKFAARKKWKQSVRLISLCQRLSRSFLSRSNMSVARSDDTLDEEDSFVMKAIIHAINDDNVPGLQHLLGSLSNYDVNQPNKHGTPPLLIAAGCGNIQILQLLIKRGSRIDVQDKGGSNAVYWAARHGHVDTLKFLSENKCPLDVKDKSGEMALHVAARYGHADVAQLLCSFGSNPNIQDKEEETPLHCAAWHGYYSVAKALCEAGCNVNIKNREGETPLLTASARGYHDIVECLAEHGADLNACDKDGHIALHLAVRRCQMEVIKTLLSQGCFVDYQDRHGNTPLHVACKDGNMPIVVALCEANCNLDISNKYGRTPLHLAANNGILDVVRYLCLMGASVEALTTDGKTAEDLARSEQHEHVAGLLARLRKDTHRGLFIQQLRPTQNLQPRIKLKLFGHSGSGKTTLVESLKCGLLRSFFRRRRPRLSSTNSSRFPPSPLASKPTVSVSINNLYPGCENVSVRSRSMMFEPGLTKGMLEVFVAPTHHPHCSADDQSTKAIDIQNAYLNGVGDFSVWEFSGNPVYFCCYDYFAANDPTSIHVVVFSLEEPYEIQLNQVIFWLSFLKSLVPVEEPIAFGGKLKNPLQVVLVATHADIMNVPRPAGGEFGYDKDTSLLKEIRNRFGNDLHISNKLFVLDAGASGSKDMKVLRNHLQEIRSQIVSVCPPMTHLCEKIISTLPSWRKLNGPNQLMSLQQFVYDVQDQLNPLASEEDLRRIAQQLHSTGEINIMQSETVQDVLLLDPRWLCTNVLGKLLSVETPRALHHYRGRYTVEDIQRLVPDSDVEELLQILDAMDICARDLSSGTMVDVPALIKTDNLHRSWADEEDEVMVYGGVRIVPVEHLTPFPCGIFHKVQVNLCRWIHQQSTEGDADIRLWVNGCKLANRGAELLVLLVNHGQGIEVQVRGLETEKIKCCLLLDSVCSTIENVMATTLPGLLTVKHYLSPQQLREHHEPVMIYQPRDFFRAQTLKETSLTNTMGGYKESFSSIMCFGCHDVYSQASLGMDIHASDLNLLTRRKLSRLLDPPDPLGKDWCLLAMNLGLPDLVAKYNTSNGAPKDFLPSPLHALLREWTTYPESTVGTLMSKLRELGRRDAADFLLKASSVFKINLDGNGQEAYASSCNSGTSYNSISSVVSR

SMILES	residual activity
Nc1n[nH]c2nnc(-c3c(-c4ccccc4)nn4ccccc34)cc12	83%
COc1cc2ncc(-c3ccccc3)nc2cc1OC	87%
CO[C@@H]1[C@H](N(C)C(=O)c2ccccc2)C[C@H]2O[C@]1(C)n1c3ccccc3c3c4c(c5c6ccccc6n2c5c31)C(=O)NC4	63%
CCOC(=O)c1c(C)[nH]c(/C=C2\C(=O)Nc3ccccc32)c1C	83%
O=C(O)c1ccc2c3c1cccc3c(=O)n1c3ccccc3nc21	79%
O=C1Nc2cc(Br)ccc2/C1=C1/Nc2ccccc2/C1=N\O	80%
CC(=O)c1ccc(N2CCOCC2)cc1O	111%
NC(=O)c1ccc(-c2nc(-c3ccc4c(c3)OCCO4)c(-c3ccccn3)[nH]2)cc1	86%
COc1cccc(-c2cc(=O)c3ccccc3o2)c1N	81%
O=C1NC(=O)/C(=C\c2ccc3nccnc3c2)S1	87%
Nc1ccc2ncnc(NCCc3ccc(Oc4ccccc4)cc3)c2c1	94%
CNc1cc2c(Nc3cccc(Br)c3)ncnc2cn1	97%
Oc1ccc(Nc2nc(-c3ccc(Cl)cc3)cs2)cc1	90%
CC(C)(C)n1nc(Cc2cccc3ccccc23)c2c(N)ncnc21	86%
N#Cc1cnc2cnc(NCc3cccnc3)cc2c1Nc1ccc(F)c(Cl)c1	69%
Cn1nc2c3c(cccc31)C(=O)c1ccccc1-2	85%
O=C(O)/C=C/c1cc(Br)c(Br)c(Br)c1Br	86%
Nc1ncnc2c1c(-c1ccc(Oc3ccccc3)cc1)cn2C1CCCC1	91%
CC(C)[C@H](CO)Nc1nc(Nc2cc(N)cc(Cl)c2)c2ncn(C(C)C)c2n1	92%
Cc1cc2ncc(-c3ccccc3)nc2cc1C	92%
C[C@@H](N)[C@H]1CC[C@H](C(=O)Nc2ccncc2)CC1	102%
CCN(CC)CCNC(=O)c1c(C)[nH]c(/C=C2\C(=O)Nc3ccc(Cl)cc32)c1C	75%
COc1ccc(Cl)cc1NC(=O)Nc1cc(C)nc2ccccc12	94%
CC(C)(C)c1nc2c3ccc(F)cc3c3c(=O)[nH]ccc3c2[nH]1	8%
O=C(Nc1cccc(Nc2nccc(Nc3cccc(C(F)(F)F)c3)n2)c1)C1CC1	98%
COc1ccc(S(=O)(=O)N(CCO)c2ccccc2CN(C)C/C=C/c2ccc(Cl)cc2)cc1	86%
CC(C)N(CCC(=O)c1ccc2ccccc2c1)Cc1ccccc1	86%
Cn1cnc2cc3c(Nc4cccc(Br)c4)ncnc3cc21	94%
CC(=O)O/N=C1\C(=C2\C(=O)Nc3cc(Br)ccc32)Nc2ccccc21	98%
CO[C@H]1[C@@H](OC)C[C@H](C)[C@@H](OC)C2=CC(=O)C=C(NC(=O)/C(C)=C/C=C/[C@H](OC)[C@@H](OC(N)=O)/C(C)=C/[C@@H]1C)C2=O	96%
